PubChem BioAssay AID492996 (Johns Hopkins Ion Channel Center, 2010)
Results with a measured potency or affinity are listed apart. Activity calls are given as the source filed them.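 Rule for the calls: active = peak inhibition of the TRPC4 channel signal over 30% at some dose, with a fitted dose response curve; inactive = no inhibition or no dose response curve.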

Biological target: Short transient receptor potential channel 4 (Mus musculus) (UniProt Q9QUQ5)
Assay: mouse TRPC4 block via Gq-coupled stimulation – cell-based, acetylcholine stimulus, HEK293 TRPC4, Fluo-4, SAR follow-up (AID 492996)

Short transient receptor potential channel 4 (Mus musculus), sequence (Q9QUQ5 whole entry, looked up): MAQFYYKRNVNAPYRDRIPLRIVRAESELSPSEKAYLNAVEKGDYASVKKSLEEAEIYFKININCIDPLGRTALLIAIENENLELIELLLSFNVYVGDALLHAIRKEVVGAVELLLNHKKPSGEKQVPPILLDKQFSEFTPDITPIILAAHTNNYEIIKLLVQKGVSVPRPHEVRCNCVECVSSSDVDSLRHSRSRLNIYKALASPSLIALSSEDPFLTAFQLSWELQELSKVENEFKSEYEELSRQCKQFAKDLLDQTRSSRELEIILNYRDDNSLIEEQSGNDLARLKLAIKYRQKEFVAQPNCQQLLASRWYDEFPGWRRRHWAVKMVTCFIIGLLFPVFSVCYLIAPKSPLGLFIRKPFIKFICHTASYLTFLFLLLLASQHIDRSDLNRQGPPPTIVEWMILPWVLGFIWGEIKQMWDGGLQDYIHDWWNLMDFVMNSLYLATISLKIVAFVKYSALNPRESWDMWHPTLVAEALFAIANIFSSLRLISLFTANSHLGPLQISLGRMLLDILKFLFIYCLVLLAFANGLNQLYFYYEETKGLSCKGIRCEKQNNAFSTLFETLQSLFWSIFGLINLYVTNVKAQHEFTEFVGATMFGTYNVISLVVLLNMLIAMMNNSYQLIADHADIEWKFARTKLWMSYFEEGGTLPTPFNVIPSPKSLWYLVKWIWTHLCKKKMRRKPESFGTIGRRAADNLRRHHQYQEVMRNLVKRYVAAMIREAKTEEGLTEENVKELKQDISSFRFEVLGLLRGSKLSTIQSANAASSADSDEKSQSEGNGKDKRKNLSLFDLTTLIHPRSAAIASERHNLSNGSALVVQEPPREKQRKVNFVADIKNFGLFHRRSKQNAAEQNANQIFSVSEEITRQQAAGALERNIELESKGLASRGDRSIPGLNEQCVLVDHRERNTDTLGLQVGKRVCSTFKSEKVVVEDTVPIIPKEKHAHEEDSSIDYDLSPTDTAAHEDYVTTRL

Cc1cc(N2CCNCC2)nc2ccccc12
outcome: inactive
